The whole screen tested about 2,200 compounds, of which about 15 (0.7%) were called active. This is one part of a sample in which actives are shown more often than they occur. Unmarked numbers belong to inactive results.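 The calls were made as follows: active = fitted half-maximal concentration for loss of luminescence signal no more than a set limit of log units above the top tested concentration; inconclusive = flat fit with 30 to 70% signal loss, or invalid fit; inactive = half-maximal concentration above that set limit.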
Assay: inhibitors of ADP-Glo detection reagents, dose response, artefact control for GSK3beta inhibitor project, biochemical, luminescence, cell-free, homogeneous (AID 434947);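 also: kinase-free counter screen of ADP-Glo detection reagents for GSK3beta hits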
Details: 5 uM ADP

Row | SMILES | EC50
1 | COc1ccc(Cl)cc1NC(=O)CS(=O)(=O)c1cccc2nsnc12 | > 30 µM
2 | COc1cc(/C=C2/SC(=Nc3ccc(O)cc3)NC2=O)ccc1O | > 30 µM
3 | Cc1ccc(S(=O)(=O)NCC2COc3ccccc3O2)cc1 (stereo not given) | > 30 µM
4 | COc1ccc(C(=O)O/N=C(\C)c2ccccc2)cc1 | 24 µM (active)
5 | COc1ccc2occ(C(=O)c3cccs3)c2c1 | > 30 µM
6 | O=C(N/N=C/c1ccc(-c2ccc(Cl)c(C(=O)O)c2)o1)c1cc2c(ccc3ccccc32)o1 | > 30 µM
7 | c1ccc(CNc2nc(-c3cccnc3)nc3ccccc23)cc1 | > 30 µM
8 | CCOC(=O)c1nnn(CC(=O)Nc2cccc(OC)c2)c1C(=O)OCC | > 30 µM
9 | Cc1[nH]nc2c1C(c1cccs1)C1=C(CCCC1=O)N2 (stereo not given) | > 30 µM
10 | CCc1nnc(NC(=O)c2cc(-c3ccccc3)nn2-c2ccccc2)s1 | > 30 µM
11 | CN1CCN(c2nc(-c3ccccc3)nc(-c3ccccc3)c2C#N)CC1 | > 30 µM
12 | O=C(c1cccs1)c1coc2ccc(O)c(CN(CCO)CCO)c12 | > 30 µM
13 | COc1ccc(-c2nn(-c3ccccc3)cc2C(=O)O)cc1 | > 30 µM
14 | Cn1cc(S(=O)(=O)NCc2ccc(F)cc2)c(=O)n(C)c1=O | > 30 µM
15 | COc1ccc(C(=O)O/N=C(/C)c2cccs2)cc1 | 16.2 µM (active)
16 | CC1(C)CC(=O)C=C(Nc2ccc3c(c2)OCCO3)C1 | > 30 µM
17 | COc1ccc(-c2nn(-c3ccccc3)cc2/C=C(\C#N)S(=O)(=O)c2ccccc2)cc1OC | > 30 µM
18 | O=C(O)COc1ccc(C(=O)c2ccccc2)cc1 | > 30 µM
19 | Cc1ccc(C(=O)N/N=C2\CCCc3ccccc32)c(C)c1 | > 30 µM
20 | CN1CCN(C(=O)Cn2ncc3c([nH]c4ccccc43)c2=O)CC1 | > 11 µM

From PubChem BioAssay AID434947 (Broad Institute, 2010)
